# Measured values from PMC7862700, “An all-to-all approach to the identification of sequence-specific readers for epigenetic DNA modifications on cytosine”.
# Columns and labels:
# Experiment in all cases: DAPPL (digital affinity profiling via proximity ligation, sequencing); 10 mM Tris-HCl pH 7.5, 50 mM NaCl, 1 mM DTT, 4% glycerol, room temperature, 30 min; GST-TFs on glutathione beads, 16-mer random dsDNA library, 0.1% formaldehyde crosslink after washing; high values mean tight binding
# FEV = target: T1, FEV (Homo sapiens, UniProt Q99581 1-238); settings: protein: recombinant; tags: N-terminal GST; dsDNA, one strand shown
# T1 sequence: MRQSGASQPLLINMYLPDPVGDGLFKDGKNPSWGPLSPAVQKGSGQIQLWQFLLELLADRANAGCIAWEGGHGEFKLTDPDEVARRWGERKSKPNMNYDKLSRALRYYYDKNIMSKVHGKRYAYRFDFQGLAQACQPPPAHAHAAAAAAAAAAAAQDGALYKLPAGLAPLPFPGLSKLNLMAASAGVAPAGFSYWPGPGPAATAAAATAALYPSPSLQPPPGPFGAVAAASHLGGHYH
# How it was run: (§1)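 Yeast served to express human transcription factors as GST fusions, which were then captured on glutathione beads and labelled with DNA barcodes. Pooled with a tag-only sample, they were incubated with 200 nmole of a 16-mer random double-stranded DNA library for 30 min at room temperature in Tris/NaCl/DTT/glycerol buffer, washed, crosslinked with 0.1% formaldehyde, ligated by proximity, amplified by PCR and sequenced. Dividing each hexamer's read frequency for a factor by its frequency for the tag-only sample gives the binding signal.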
# ETV5 = ETV5 (Homo sapiens, UniProt P41161 1-510); settings: protein: recombinant; tags: N-terminal GST; dsDNA, one strand shown
# How it was run: as §1
# HSF1 = HSF1 (Homo sapiens, UniProt Q00613 1-529); settings: protein: recombinant; tags: N-terminal GST; chain copies: 3; dsDNA, one strand shown
# How it was run: as §1
# SPIC = target: T2, SPIC (Homo sapiens, UniProt Q8N5J4 1-248); settings: protein: recombinant; tags: N-terminal GST; dsDNA, one strand shown
# T2 sequence: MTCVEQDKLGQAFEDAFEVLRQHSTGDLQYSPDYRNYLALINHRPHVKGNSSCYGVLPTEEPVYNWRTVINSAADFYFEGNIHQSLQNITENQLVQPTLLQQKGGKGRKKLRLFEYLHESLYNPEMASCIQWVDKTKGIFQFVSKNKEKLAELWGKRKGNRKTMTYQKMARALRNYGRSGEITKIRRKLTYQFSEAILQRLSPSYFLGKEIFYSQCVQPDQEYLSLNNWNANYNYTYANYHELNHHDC
# How it was run: as §1
# ELF4 = ELF4 (Homo sapiens, UniProt Q99607 1-663); settings: protein: recombinant; tags: N-terminal GST; dsDNA, one strand shown
# How it was run: as §1
# ELK4 = target: T3, ELK4 (Homo sapiens, UniProt P28324-2 1-405); settings: protein: recombinant; tags: N-terminal GST; dsDNA, one strand shown
# T3 sequence: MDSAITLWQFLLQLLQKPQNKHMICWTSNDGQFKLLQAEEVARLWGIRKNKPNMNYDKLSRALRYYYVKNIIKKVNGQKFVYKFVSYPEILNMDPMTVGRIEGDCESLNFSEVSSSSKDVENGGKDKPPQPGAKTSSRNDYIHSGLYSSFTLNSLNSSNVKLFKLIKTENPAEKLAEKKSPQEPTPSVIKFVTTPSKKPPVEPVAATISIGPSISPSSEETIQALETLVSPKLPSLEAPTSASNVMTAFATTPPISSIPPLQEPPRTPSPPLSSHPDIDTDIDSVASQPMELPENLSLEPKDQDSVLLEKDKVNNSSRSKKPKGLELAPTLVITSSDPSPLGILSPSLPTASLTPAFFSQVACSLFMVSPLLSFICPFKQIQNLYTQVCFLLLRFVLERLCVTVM
# How it was run: as §1
# ETV2 = target: T4, ETV2 (Homo sapiens, UniProt O00321 1-342); settings: protein: recombinant; tags: N-terminal GST; dsDNA, one strand shown
# T4 sequence: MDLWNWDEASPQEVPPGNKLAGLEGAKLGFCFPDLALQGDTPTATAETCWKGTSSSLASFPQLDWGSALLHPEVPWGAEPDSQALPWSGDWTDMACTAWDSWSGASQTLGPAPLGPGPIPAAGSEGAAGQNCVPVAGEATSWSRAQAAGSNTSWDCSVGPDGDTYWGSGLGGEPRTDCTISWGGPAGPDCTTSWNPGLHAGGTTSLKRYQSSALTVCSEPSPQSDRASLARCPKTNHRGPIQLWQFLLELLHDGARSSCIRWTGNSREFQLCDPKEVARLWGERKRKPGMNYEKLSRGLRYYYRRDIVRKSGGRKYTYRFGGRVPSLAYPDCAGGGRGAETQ
# How it was run: as §1
# ELF3 = target: T5, ELF3 (Homo sapiens, UniProt P78545 1-371); settings: protein: recombinant; tags: N-terminal GST; dsDNA, one strand shown
# T5 sequence: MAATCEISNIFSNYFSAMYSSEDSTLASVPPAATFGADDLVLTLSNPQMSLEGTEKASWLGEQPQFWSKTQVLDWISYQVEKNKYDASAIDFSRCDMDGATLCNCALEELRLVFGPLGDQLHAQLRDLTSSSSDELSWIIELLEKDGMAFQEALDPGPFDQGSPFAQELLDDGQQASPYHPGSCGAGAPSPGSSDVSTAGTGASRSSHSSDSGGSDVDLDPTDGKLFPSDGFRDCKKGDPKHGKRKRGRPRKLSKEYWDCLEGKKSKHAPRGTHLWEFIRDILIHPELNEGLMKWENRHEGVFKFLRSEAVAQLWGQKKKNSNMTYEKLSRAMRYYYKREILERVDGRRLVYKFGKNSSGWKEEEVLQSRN
# How it was run: as §1
# CRX = CRX (Homo sapiens, UniProt O43186 1-299); settings: protein: recombinant; tags: N-terminal GST; dsDNA, one strand shown
# How it was run: as §1
# ETV1 = ETV1 (Homo sapiens, UniProt P50549 1-477); settings: protein: recombinant; tags: N-terminal GST; dsDNA, one strand shown
# How it was run: as §1
# ERF = target: T6, ERF (Homo sapiens, UniProt P50548 1-548); settings: protein: recombinant; tags: N-terminal GST; dsDNA, one strand shown
# T6 sequence: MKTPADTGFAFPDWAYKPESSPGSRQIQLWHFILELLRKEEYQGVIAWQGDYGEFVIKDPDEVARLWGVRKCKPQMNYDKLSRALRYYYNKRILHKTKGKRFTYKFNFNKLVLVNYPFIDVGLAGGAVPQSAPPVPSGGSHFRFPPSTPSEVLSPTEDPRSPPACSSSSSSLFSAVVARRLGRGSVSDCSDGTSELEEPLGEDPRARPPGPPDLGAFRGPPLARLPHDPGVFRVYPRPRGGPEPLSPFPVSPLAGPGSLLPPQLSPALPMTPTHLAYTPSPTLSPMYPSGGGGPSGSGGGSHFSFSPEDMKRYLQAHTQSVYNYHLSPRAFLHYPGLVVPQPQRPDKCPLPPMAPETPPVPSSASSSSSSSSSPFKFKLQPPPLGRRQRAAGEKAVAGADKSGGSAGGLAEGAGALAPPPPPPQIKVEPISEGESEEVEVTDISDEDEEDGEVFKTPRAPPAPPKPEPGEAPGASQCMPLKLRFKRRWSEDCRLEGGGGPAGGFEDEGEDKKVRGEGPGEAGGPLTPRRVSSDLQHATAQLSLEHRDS
# How it was run: as §1
# ETV3L = target: T7, ETV3L (Homo sapiens, UniProt Q6ZN32 1-361); settings: protein: recombinant; tags: N-terminal GST; dsDNA, one strand shown
# T7 sequence: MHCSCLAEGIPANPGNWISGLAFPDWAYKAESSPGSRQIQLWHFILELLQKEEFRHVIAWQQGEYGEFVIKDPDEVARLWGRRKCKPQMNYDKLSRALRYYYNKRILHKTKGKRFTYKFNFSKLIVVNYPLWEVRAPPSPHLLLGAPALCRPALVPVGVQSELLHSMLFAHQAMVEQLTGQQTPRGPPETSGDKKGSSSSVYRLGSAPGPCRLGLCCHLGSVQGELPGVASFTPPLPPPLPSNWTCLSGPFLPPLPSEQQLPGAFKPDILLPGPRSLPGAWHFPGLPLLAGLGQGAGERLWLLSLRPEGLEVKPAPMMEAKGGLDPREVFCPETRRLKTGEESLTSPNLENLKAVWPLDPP
# How it was run: as §1
# ETS2 = target: T8, ETS2 (Homo sapiens, UniProt P15036 1-469); settings: protein: recombinant; tags: N-terminal GST; dsDNA, one strand shown
# T8 sequence: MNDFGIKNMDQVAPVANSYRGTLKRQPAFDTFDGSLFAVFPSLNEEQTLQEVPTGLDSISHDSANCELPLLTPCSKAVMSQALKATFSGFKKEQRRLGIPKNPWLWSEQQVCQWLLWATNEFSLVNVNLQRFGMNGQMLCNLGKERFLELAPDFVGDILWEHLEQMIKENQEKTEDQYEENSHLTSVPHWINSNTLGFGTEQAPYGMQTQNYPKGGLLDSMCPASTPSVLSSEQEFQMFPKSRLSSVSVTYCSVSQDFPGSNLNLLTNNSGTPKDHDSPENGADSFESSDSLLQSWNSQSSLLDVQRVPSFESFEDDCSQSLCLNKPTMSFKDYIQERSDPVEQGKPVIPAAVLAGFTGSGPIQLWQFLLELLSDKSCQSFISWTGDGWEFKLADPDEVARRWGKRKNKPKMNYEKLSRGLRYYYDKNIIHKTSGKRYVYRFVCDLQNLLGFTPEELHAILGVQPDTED
# How it was run: as §1
# SPDEF = target: T9, SPDEF (Homo sapiens, UniProt O95238 1-335); settings: protein: recombinant; tags: N-terminal GST; dsDNA, one strand shown
# T9 sequence: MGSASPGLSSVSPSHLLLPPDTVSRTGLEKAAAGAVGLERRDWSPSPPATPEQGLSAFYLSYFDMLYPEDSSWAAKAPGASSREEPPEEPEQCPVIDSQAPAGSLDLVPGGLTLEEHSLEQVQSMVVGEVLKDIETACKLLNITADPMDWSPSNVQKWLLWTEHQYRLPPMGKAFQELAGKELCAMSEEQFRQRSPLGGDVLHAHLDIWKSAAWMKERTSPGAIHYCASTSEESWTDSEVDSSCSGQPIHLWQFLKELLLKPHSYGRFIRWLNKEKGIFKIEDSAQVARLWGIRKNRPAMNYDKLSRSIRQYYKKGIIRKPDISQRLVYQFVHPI
# How it was run: as §1
# ETV7 = target: T10, ETV7 (Homo sapiens, UniProt Q9Y603 1-341); settings: protein: recombinant; tags: N-terminal GST; dsDNA, one strand shown
# T10 sequence: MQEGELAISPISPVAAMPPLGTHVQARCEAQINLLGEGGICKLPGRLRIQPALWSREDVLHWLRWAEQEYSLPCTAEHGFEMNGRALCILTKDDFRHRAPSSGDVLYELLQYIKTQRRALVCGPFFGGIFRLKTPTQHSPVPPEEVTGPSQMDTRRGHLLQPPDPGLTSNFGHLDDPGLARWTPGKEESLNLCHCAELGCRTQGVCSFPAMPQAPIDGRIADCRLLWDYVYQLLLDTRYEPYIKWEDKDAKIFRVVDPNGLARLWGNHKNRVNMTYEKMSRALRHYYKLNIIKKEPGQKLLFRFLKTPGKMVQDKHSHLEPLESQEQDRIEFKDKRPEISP
# How it was run: as §1
# ELF5 = target: T11, ELF5 (Homo sapiens, UniProt Q9UKW6-2 1-255); settings: protein: recombinant; tags: N-terminal GST; dsDNA, one strand shown
# T11 sequence: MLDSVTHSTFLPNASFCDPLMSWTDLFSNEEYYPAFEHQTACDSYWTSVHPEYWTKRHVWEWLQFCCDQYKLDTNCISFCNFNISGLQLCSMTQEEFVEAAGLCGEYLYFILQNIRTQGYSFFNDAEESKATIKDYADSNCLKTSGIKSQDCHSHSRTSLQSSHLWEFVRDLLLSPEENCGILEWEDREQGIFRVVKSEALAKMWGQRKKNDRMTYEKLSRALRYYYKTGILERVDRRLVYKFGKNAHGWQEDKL
# How it was run: as §1
# ETV3 = target: T12, ETV3 (Homo sapiens, UniProt P41162-2 1-143); settings: protein: recombinant; tags: N-terminal GST; dsDNA, one strand shown
# T12 sequence: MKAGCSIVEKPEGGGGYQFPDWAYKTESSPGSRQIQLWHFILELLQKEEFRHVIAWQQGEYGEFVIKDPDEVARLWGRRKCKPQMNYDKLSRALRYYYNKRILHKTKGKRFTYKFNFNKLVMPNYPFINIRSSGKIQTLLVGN
# How it was run: as §1
# ETV6 = ETV6 (Homo sapiens, UniProt P41212 1-452); settings: protein: recombinant; tags: N-terminal GST; dsDNA, one strand shown
# How it was run: as §1
# Sequence of HSF1 (Q00613 whole entry): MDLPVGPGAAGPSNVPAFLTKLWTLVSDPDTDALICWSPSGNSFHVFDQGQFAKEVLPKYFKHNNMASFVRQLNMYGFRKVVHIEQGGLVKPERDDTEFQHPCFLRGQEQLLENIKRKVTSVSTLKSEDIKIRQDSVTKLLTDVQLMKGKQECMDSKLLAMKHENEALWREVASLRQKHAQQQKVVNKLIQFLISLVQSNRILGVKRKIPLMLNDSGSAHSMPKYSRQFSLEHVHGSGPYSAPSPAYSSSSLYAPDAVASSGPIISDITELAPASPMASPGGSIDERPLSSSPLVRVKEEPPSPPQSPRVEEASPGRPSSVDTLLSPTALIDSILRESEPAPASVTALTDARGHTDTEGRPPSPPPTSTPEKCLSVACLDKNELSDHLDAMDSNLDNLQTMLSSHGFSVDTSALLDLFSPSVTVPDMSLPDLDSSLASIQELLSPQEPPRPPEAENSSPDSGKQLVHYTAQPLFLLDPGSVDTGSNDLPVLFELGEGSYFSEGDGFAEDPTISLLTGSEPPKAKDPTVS
# Sequence of CRX (O43186 whole entry): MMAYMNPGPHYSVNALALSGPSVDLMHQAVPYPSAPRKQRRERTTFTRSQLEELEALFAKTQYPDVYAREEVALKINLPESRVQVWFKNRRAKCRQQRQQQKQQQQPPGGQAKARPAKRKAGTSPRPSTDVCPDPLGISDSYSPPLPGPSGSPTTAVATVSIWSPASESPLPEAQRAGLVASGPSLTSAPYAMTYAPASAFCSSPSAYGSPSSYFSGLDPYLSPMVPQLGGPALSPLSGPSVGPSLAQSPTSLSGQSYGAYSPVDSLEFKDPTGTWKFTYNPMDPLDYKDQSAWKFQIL
# Sequence of ETV1 (P50549 whole entry): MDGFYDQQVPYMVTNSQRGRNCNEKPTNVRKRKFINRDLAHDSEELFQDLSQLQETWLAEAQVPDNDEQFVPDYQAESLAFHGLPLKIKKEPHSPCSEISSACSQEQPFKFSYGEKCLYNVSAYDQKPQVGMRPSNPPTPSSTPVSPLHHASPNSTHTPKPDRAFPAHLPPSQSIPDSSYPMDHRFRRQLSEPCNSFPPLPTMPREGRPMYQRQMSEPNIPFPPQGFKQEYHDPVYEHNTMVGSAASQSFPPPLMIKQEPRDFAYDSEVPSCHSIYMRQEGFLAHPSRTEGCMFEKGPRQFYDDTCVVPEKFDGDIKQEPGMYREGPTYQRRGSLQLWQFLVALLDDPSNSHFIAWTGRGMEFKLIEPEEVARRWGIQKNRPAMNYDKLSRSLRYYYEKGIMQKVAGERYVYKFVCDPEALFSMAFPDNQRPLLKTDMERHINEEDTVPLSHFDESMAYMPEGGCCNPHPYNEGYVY
# Sequence of ETV6 (P41212 whole entry): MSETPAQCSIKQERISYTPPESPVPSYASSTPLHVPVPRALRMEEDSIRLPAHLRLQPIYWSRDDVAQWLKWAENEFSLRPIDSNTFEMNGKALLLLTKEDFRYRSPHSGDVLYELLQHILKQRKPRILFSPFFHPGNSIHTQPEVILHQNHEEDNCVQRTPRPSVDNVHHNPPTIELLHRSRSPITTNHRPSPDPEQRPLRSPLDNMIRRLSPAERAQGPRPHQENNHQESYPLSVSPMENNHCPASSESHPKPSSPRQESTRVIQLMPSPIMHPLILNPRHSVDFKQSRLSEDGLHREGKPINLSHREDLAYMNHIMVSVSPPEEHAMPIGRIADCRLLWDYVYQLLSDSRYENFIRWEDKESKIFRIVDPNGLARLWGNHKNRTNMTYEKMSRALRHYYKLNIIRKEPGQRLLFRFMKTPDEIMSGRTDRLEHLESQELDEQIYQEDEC
# Sequence of ELF4 (Q99607 whole entry): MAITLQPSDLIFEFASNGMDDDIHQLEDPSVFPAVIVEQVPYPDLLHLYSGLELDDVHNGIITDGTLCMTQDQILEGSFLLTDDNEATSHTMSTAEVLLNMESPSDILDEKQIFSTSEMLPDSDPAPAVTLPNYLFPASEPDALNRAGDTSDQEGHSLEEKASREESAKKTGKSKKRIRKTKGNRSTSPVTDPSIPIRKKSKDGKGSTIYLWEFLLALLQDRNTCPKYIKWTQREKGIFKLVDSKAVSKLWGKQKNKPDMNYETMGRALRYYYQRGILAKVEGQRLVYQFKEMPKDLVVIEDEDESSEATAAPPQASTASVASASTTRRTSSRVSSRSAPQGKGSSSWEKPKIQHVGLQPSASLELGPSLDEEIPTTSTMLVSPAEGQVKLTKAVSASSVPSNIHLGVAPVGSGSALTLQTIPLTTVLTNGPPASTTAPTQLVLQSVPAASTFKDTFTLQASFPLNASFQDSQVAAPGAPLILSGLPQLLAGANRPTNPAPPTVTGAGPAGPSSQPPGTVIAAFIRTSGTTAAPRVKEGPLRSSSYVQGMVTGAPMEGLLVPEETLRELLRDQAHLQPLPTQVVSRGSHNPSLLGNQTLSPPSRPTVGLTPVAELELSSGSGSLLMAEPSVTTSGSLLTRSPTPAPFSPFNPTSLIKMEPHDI
# Sequence of ETV5 (P41161 whole entry): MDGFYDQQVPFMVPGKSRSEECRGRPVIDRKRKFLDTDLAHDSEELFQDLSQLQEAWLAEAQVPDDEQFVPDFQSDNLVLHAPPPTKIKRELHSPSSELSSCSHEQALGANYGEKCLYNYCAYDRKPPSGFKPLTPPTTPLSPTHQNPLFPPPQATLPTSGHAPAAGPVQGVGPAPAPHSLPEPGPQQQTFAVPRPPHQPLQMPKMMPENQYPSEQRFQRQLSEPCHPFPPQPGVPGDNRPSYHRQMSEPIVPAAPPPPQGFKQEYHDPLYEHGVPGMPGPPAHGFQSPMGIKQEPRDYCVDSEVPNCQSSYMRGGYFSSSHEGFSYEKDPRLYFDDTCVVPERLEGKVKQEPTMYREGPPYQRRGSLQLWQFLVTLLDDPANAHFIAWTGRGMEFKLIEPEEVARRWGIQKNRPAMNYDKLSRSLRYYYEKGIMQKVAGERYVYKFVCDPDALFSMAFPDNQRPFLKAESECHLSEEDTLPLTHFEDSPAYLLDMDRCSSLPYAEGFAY
sequence,measurement,setting,value
CGAACA,binding signal,FEV,"1.06 fold enrichment (6-mer frequency, TF over GST control)"
same,binding signal,ETV5,"1.14 fold enrichment (6-mer frequency, TF over GST control)"
same,binding signal,HSF1,"1.76 fold enrichment (6-mer frequency, TF over GST control)"
same,binding signal,SPIC,"1.11 fold enrichment (6-mer frequency, TF over GST control)"
same,binding signal,ELF4,"1.19 fold enrichment (6-mer frequency, TF over GST control)"
same,binding signal,ELK4,"1.17 fold enrichment (6-mer frequency, TF over GST control)"
same,binding signal,ETV2,"1.22 fold enrichment (6-mer frequency, TF over GST control)"
same,binding signal,ELF3,"1.2 fold enrichment (6-mer frequency, TF over GST control)"
same,binding signal,CRX,"1.1 fold enrichment (6-mer frequency, TF over GST control)"
same,binding signal,ETV1,"1.1 fold enrichment (6-mer frequency, TF over GST control)"
same,binding signal,ERF,"1.17 fold enrichment (6-mer frequency, TF over GST control)"
same,binding signal,ETV3L,"1.13 fold enrichment (6-mer frequency, TF over GST control)"
same,binding signal,ETS2,"1.22 fold enrichment (6-mer frequency, TF over GST control)"
same,binding signal,SPDEF,"1.1 fold enrichment (6-mer frequency, TF over GST control)"
same,binding signal,ETV7,"1.2 fold enrichment (6-mer frequency, TF over GST control)"
same,binding signal,ELF5,"1.05 fold enrichment (6-mer frequency, TF over GST control)"
same,binding signal,ETV3,"1.15 fold enrichment (6-mer frequency, TF over GST control)"
same,binding signal,ETV6,"1.19 fold enrichment (6-mer frequency, TF over GST control)"
